Test results published in PubChem BioAssay AID2716 (Broad Institute, 2010).
Hit rate of the full screen: of about 320,000 compounds, about 3,300 (1%) were called active.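 Rule for the calls: active = every valid replicate shows activation above 250% relative to neutral control wells; inactive = the rest, any valid replicate at or below 250%.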 The list comes from a sample in which actives are over-represented; it also holds close analogues and randomly drawn compounds.

Assay: yeast Mot1-301 growth rescue at high temperature, primary screen, SUMOylation pathway inhibitor project, S. cerevisiae, ATP luminescence, 38.5C (AID 2716)
Conditions: S. cerevisiae Mot1-301 growth rescue, at 18.8 µM, hits give high values

| SMILES | growth rescue |
| --- | --- |
| CCOP(=O)(OCC)C(O)c1ccc(OC)cc1OC (stereo not given) | -5.29% (inactive) |
| O=c1c2ccccc2nc(-c2ccccc2)n1-c1ccccn1 | -8.46% (inactive) |
| O=C(c1ccccc1[N+](=O)[O-])N1CCC2(CC1)OCCO2 | -11.1% (inactive) |
| COc1ccc(-n2c(O)c(C(C)=Nc3ccc4c(c3)CCC4)c(=O)[nH]c2=O)cc1 | -1.78% (inactive) |
| COc1ccc(N=Cc2c(O)n(C)c(=O)[nH]c2=O)cc1 | 842% (active) |
| O=C(Nc1cccc2ccccc12)N1CCC2(CC1)OCCO2 | 2.67% (inactive) |
| COc1ccc(-n2c(-c3ccccc3)nc3ccccc3c2=O)cc1 | 524% (active) |
| COc1ccccc1OC(=O)c1ccc(C)c(S(=O)(=O)N2CCOCC2)c1 | -7.94% (inactive) |
| COc1ccccc1-n1c(O)c(C=NC2CC2)c(=O)[nH]c1=O | -17.5% (inactive) |
| CC(Cc1ccccc1)NCCC(c1ccccc1)c1ccccc1 (stereo not given) | -27.1% (inactive) |
| C[C@@]1([C@@H](NP(=O)(c2ccccc2)c2ccccc2)c2ccccc2)C[C@H]1CCO | 28.7% (inactive) |
| CCCC(C)n1[nH]c(=O)c2c1NC(=O)CSC2c1ccc(OC)c(OC)c1 (stereo not given) | -11.2% (inactive) |
| c1ccc(CCN2CCC3(CC2)OCCO3)cc1 | 313% (active) |
| Cc1ccc(-n2c(-c3ccc([N+](=O)[O-])cc3)nc3ccccc3c2=O)cc1 | 30.7% (inactive) |
| CC(=NCc1ccc2c(c1)OCO2)c1c(O)[nH]c(=O)[nH]c1=O | -26.7% (inactive) |
